# Compounds without any hit were thinned out: in the full panel of roughly 83,000, 20% have a hit.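 96-well plates, one dose, 48 hours. Percent growth reported; active if below 10.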 Unmarked numbers belong to inactive results. The source made the active and inactive calls.
# Columns and labels:
# Assay in all cases: NCI-60 one-dose screen, 48 h (100 = growth as untreated, 0 = no growth, -100 = all killed)
# Settings in all cases: 10 µM unless noted
# DU-145 prostate = test system: DU-145 prostate
# K-562 leukemia = test system: K-562 leukemia
# MALME-3M melanoma = test system: MALME-3M melanoma
# MDA-MB-231 breast = test system: MDA-MB-231 breast
# RXF 393 renal = test system: RXF 393 renal
# SF-268 CNS = test system: SF-268 CNS
# SF-295 CNS = test system: SF-295 CNS
# SF-539 CNS = test system: SF-539 CNS
# UACC-257 melanoma = test system: UACC-257 melanoma
# M14 melanoma = test system: M14 melanoma
SMILES,growth (DU-145 prostate),growth (K-562 leukemia),growth (MALME-3M melanoma),growth (MDA-MB-231 breast),growth (RXF 393 renal),growth (SF-268 CNS),growth (SF-295 CNS),growth (SF-539 CNS),growth (UACC-257 melanoma),growth (M14 melanoma)
O=C(/C=C/c1cccc(O)c1)c1cccc(-n2cc(-c3ccc(Cl)cc3)[nH]c2=O)c1,-69.8% (active),-18.4% (active),-36% (active),-17.3% (active),-61.1% (active),-68.3% (active),4.32% (active),-89.7% (active),22.1%,-13% (active)
C[C@]12C=CC(=O)C=C1[C@@H](F)C[C@@H]1[C@@H]2[C@@H](O)C[C@@]2(C)[C@H]1CC[C@]2(O)C(=O)CO,95.1%,125%,81.8%,80.6%,126%,96.9%,123%,96.1%,96.1%,92.5%
O=C(Nc1ccc(Cl)c(Cl)c1)O/N=C\c1c(Cl)ccc([N+](=O)[O-])c1Cl,-82.5% (active),-7.08% (active),-44.9% (active),-59.7% (active),-45.1% (active),-4.9% (active),83.9%,4.51% (active),-49.2% (active),32%
CC1CCCCC[N+]12CCCC2 (stereo not given),105%,107%,100%,99%,92%,109%,92.2%,104%,104%,102%
CCC1(CC)C(OC)NC(Br)=C(C#N)C1(C#N)C(N)=O (stereo not given),97.5%,91.5%,137%,102%,-5.04% (active),131%,122%,93.9%,103%,-100% (active)
CC(=O)Nc1nc(C)c(C(=O)N/N=C/N2CCOCC2)s1,109%,174%,114%,109%,119%,103%,110%,105%,118%,113%
CC(=O)CCS(=O)c1ccccc1 (stereo not given),103%,98.9%,97.2%,106%,99.7%,94.9%,97.6%,113%,99.5%,105%
CC(=O)OCC(=O)[C@@]1(O)[C@H](C)C[C@H]2[C@@H]3C=C(C)C4=Cc5c(cnn5-c5ccc(F)cc5)C[C@]4(C)[C@H]3[C@@H](O)C[C@@]21C,13.9%,12.6%,61.8%,53.1%,-12.3% (active),34.2%,-32.2% (active),-39.6% (active),49.8%,32.6%
O=C(N/N=C/c1ccccc1Cl)c1cccc2ccccc12,115%,93.7%,97.9%,105%,110%,104%,99.7%,108%,111%,106%
Cc1sc(NC(=O)c2ccc(C(C)(C)C)cc2)c(C(=O)O)c1C,61.6%,38.1%,111%,105%,114%,88.1%,35.7%,65.8%,101%,107%
CCN(CC)c1ccc2nc3ccc(N=Nc4ccc(O)cc4)cc3[n+](-c3ccccc3)c2c1,82.1%,18.2%,35.4%,20.9%,30.6%,81%,66.8%,89.5%,-1.57% (active),61.3%
CCC(C)C1NC(=O)C(CC(C)C)NC(=O)C(C)NC(=O)C(C(C)C)NC(=O)C(CCCCN)NC(=O)C(CC(C)C)NC(=O)C(C(C)C)NC(=O)[C@H](C)NC(=O)C(C(C)CC)NC(=O)C(CCCN=C(N)N)NC(=O)C(CCCCN)NC(=O)C(CCCN=C(N)N)NC(=O)C(CCCCN)NC(=O)C([C@H](C)CC)NC(=O)C(CCCCN)NC1=O (stereo not given in full),23.8%,8.83% (active),15.2%,-0.693% (active),33%,20.3%,21.4%,67.2%,1.31% (active),17.7%
O=C(O)CC1Cc2ccccc2C1C(=O)O (stereo not given),106%,91.5%,103%,105%,105%,100%,100%,99.1%,107%,95.9%
Nc1cc2c(cc1Br)[nH]c(=O)c1ccccc12,27.8%,40.7%,26.3%,32%,22%,51.3%,74.8%,110%,45.8%,22%
O=C(CCl)c1ccc2c(c1)CCCC2,110%,72.1%,80.8%,103%,99%,104%,70.2%,90.8%,98.1%,95.5%
O=C(CN1C(=O)NC(c2ccccc2)(c2ccccc2)C1=O)c1ccc(N2CCCC2)cc1,107%,29.5%,72.1%,113%,81%,97.8%,72.1%,100%,85.8%,52.9%
COc1ccc(-c2nc(SCC(C)C)nc(Nc3ccc(C(=O)O)cc3)c2C#N)cc1,88.7%,89%,-57.7% (active),109%,83.1%,91%,75.9%,97.1%,96.9%,93%
O=C(O)c1ccc(Br)nc1,100%,100%,94.2%,100%,105%,95.4%,96.9%,97.7%,88.3%,101%
Cc1nc(NC(=S)Nc2ccc(F)cc2)sc1C(=O)NNC(=S)Nc1ccc(F)cc1,82%,51.4%,125%,77.9%,94%,92.4%,40.6%,93.8%,82.1%,51%
O=C1N/C(=N\c2nnc(-c3ccc(O)cc3)s2)S/C1=C\c1ccccc1O,95.2%,103%,82.8%,99.4%,113%,90.7%,94%,101%,102%,91.1%
[2H]c1nc(=Nc2cc(NC(=O)C=C)c(N(C)CCN(C)C)cc2OC)[nH]c(-c2cn(C([2H])([2H])[2H])c3ccccc23)c1[2H],45%,-18.3% (active),8.26% (active),54%,44.1%,51.2%,85.4%,40.5%,-2.01% (active),-52.7% (active)
N=C(N)c1ccc(-c2ccc(-c3ccc(Cl)cc3)s2)s1,-87.8% (active),-45.8% (active),-29.9% (active),-80.5% (active),-85% (active),-68.6% (active),-68.8% (active),-86.7% (active),-37.7% (active),-72.7% (active)
CCCCN(CCCC)CCCNc1c2c(nc3ccc(Cl)cc13)CCCC2,107%,72.8%,126%,70.5%,109%,92.3%,90.1%,100%,105%,98%
O=C(Nc1ccc(-n2cc(-c3ccncc3)c(-c3ccc(Cl)c(O)c3)n2)cc1)c1cc(Cl)cc(Cl)c1,72.8%,13.9%,24.7%,24.2%,-69% (active),74.5%,-61.6% (active),26%,54.7%,-49.1% (active)

# From PubChem BioAssay (NCI)
